For eight compounds, growth results are on record in PubChem BioAssay (NCI).

About 83,000 compounds went through this panel and 20% of them were active in at least one assay; those are over-represented in the sample as a whole.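 48-hour exposure, single concentration, 96-well plates; percent growth endpoint where 0 means no net growth. Active: below 10.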 A number with no mark means an inactive call. Active and inactive are the calls of the source.

Among the test systems are SR leukemia; RPMI-8226 leukemia; OVCAR-8 ovarian; OVCAR-5 ovarian; OVCAR-4 ovarian; SK-OV-3 ovarian; IGROV1 ovarian; OVCAR-3 ovarian; HS 578T breast; NCI/ADR-RES ovarian; T-47D breast; BT-549 breast; MDA-MB-435 melanoma; SW-620 colon; MCF7 breast; HCT-116 colon; HCC-2998 colon; KM12 colon.
Holding throughout (test): NCI-60 one-dose screen, 48 h (100 = growth as untreated, 0 = no growth, -100 = all killed)
What all share (details): 10 µM unless noted

As to `O=C(Cc1ccc(/C=C/C(=O)c2ncc[nH]2)cc1)Nc1cc(F)c(F)c(F)c1`, the growth is 14.9% in the assay on SR leukemia; 0.541% (active) in the assay with RPMI-8226 leukemia; 41.7% in the assay with OVCAR-8 ovarian; 80.7% with OVCAR-5 ovarian; 72.7% in the assay with OVCAR-4 ovarian; 103% in the assay on SK-OV-3 ovarian. The growth was 55.8% in the assay with IGROV1 ovarian; 3.93% (active) with OVCAR-3 ovarian; 37% with HS 578T breast; 66.5% in the assay on NCI/ADR-RES ovarian; 49.9% in the assay with T-47D breast; 66.7% in the assay with BT-549 breast. In addition, the growth in the assay on MDA-MB-435 melanoma was 51.2%; in the assay on SW-620 colon it was 13.1%; with MCF7 breast it was 10.4%; with HCT-116 colon it was 15.8%; with HCC-2998 colon it was 75.2%; in the assay on KM12 colon, 24.7%.
Take `CC1=Nc2cnc(Nc3ccc(N4CCCCC4)cc3)nc2Nc2ccccc21`: the growth is 34% with SR leukemia; 34.3% in the assay with RPMI-8226 leukemia; 77.2% with OVCAR-8 ovarian; 82.7% with OVCAR-5 ovarian; 52.2% in the assay on OVCAR-4 ovarian; 104% in the assay with SK-OV-3 ovarian. The growth is 63.3% with IGROV1 ovarian; 94.9% with OVCAR-3 ovarian; 84.5% with HS 578T breast; 62.6% in the assay with NCI/ADR-RES ovarian; 46.9% in the assay with T-47D breast; 42.5% with BT-549 breast. The growth in the assay on MDA-MB-435 melanoma is 89.7%; with SW-620 colon it was 96%; in the assay with MCF7 breast, 72.5%; in the assay with HCT-116 colon it was 59%; in the assay on HCC-2998 colon, 106%; in the assay on KM12 colon, 54.9%.
For `CC(C)(Sc1cc(C(C)(C)C)c(O)c(C(C)(C)C)c1)Sc1cc(C(C)(C)C)c(OC(=O)CCC(=O)O)c(C(C)(C)C)c1`, the growth in the assay on SR leukemia was 78.6%; in the assay on RPMI-8226 leukemia, 30.3%; in the assay on OVCAR-8 ovarian, 41.3%; in the assay with OVCAR-5 ovarian it was 87%; with OVCAR-4 ovarian it was 67%; in the assay on SK-OV-3 ovarian it was 80.3%. Also, the growth was 55.9% in the assay on IGROV1 ovarian; 46.8% with OVCAR-3 ovarian; 67.4% in the assay on HS 578T breast; 61.5% in the assay on NCI/ADR-RES ovarian; 31.4% with T-47D breast; 54.8% in the assay on BT-549 breast. Moreover, the growth in the assay on MDA-MB-435 melanoma was 47.2%; with SW-620 colon, 44.9%; in the assay on MCF7 breast it was 35.8%; with HCT-116 colon, 28.3%; in the assay with HCC-2998 colon it was 42.9%; in the assay with KM12 colon, 33.3%.
As for `O=C(c1ccc(Br)cc1)C(Br)C(c1ccc(Cl)cc1)C(c1ccccc1)[N+](=O)[O-]` (centres undefined), the growth is 103% in the assay with SR leukemia; 92.1% with RPMI-8226 leukemia; 95.3% with OVCAR-8 ovarian; 108% with OVCAR-5 ovarian; 81.4% with OVCAR-4 ovarian; 99.4% in the assay on SK-OV-3 ovarian. For the same compound, the growth is 108% with IGROV1 ovarian; 94.4% in the assay on OVCAR-3 ovarian; 87.1% in the assay on HS 578T breast; 95.6% in the assay on NCI/ADR-RES ovarian; 76.9% in the assay on T-47D breast; 105% with BT-549 breast. The growth in the assay with MDA-MB-435 melanoma is 95.9%; in the assay with SW-620 colon, 96.4%; with MCF7 breast it was 84.5%; in the assay with HCT-116 colon, 76.2%; in the assay on HCC-2998 colon it was 125%; in the assay with KM12 colon it was 92.7%.
Regarding `O=C(NCc1ccc(Cn2c(=O)sn(-c3ccccc3)c2=O)cc1)OCc1ccc2cccc(O)c2n1`, the growth in the assay on SR leukemia is -11.3% (active); in the assay with RPMI-8226 leukemia, -22.5% (active); with OVCAR-8 ovarian it was -0.135% (active); with OVCAR-5 ovarian it was -61.2% (active); with OVCAR-4 ovarian it was -33.6% (active); in the assay with SK-OV-3 ovarian, 75.8%. Also, the growth was -76.5% (active) in the assay on IGROV1 ovarian; -87.1% (active) with OVCAR-3 ovarian; -1.39% (active) in the assay with HS 578T breast; -28.1% (active) in the assay with NCI/ADR-RES ovarian; -41.7% (active) with T-47D breast; -85% (active) in the assay on BT-549 breast. Further, the growth is -89.9% (active) in the assay with MDA-MB-435 melanoma; -62.2% (active) in the assay on SW-620 colon; -43.2% (active) in the assay with MCF7 breast; -87% (active) in the assay with HCT-116 colon; -71.6% (active) with HCC-2998 colon; -15.1% (active) in the assay with KM12 colon.
Consider `CC1(C)CC[C@]23CC[C@]4(C)[C@H](CC[C@@H]5[C@@]6(C)CCNCC(C)(C)[C@@H]6CC[C@]54C)[C@H]2[C@H]1OC3`, for which the growth in the assay with SR leukemia is 4.33% (active); in the assay on RPMI-8226 leukemia, 29.7%; in the assay on OVCAR-8 ovarian, 97.4%; in the assay with OVCAR-5 ovarian, 106%; with OVCAR-4 ovarian, 99.8%; with SK-OV-3 ovarian, 96.5%. Also, the growth in the assay with IGROV1 ovarian was 107%; in the assay on OVCAR-3 ovarian, 98.5%; with HS 578T breast, 104%; in the assay with NCI/ADR-RES ovarian, 104%; with T-47D breast, 77.8%; with BT-549 breast it was 94.2%. Further, the growth in the assay on MDA-MB-435 melanoma is 86.5%; in the assay on SW-620 colon, 49.9%; in the assay with MCF7 breast, 91.5%; in the assay on HCT-116 colon, 55%; in the assay on HCC-2998 colon, 28.6%; in the assay with KM12 colon it was 81.4%.
In the case of `Cn1c2ccccc2c2c3c(c4c5cc(Br)ccc5n(C)c4c21)C(=O)N(O)C3=O`, the growth in the assay with SR leukemia was 18.6%; in the assay with RPMI-8226 leukemia, 10.8%; in the assay with OVCAR-8 ovarian, 24.8%; in the assay with OVCAR-5 ovarian, 92.6%; with OVCAR-4 ovarian, 53.7%; in the assay with SK-OV-3 ovarian, 3.4% (active). Besides, the growth in the assay on IGROV1 ovarian was 21.5%; with OVCAR-3 ovarian, 6.42% (active); in the assay with HS 578T breast, 61.9%; in the assay with NCI/ADR-RES ovarian, 6.86% (active); with T-47D breast it was -11.2% (active); with BT-549 breast, 41.2%. The growth in the assay with MDA-MB-435 melanoma is 22.8%; in the assay with SW-620 colon, 18%; in the assay with MCF7 breast, 10.7%; with HCT-116 colon it was 4.46% (active); with HCC-2998 colon, 57.5%; in the assay with KM12 colon, 34.1%.
On to `C1CCC(N2CN3c4nonc4N4CN(C5CCCCC5)CN5c6nonc6N(C2)C3C45)CC1` (centres undefined), for which the growth is 83.8% with SR leukemia; 81.3% in the assay on RPMI-8226 leukemia; 95.5% in the assay with OVCAR-8 ovarian; 102% in the assay with OVCAR-5 ovarian; 88.9% in the assay on OVCAR-4 ovarian; 109% in the assay with SK-OV-3 ovarian. In addition, the growth in the assay with IGROV1 ovarian was 104%; in the assay on OVCAR-3 ovarian, 101%; in the assay on HS 578T breast it was 86.6%; with NCI/ADR-RES ovarian it was 93.3%; in the assay with T-47D breast, 95.3%; in the assay on BT-549 breast, 99.8%. Further, the growth in the assay on MDA-MB-435 melanoma is 100%; with SW-620 colon it was 92.8%; in the assay with MCF7 breast, 89.1%; in the assay on HCT-116 colon it was 101%; in the assay on HCC-2998 colon, 98.4%; with KM12 colon, 98.8%.
